Test results: PubChem BioAssay (EPA / NIEHS)
Results filed as inconclusive are left out. Activity calls are given as the source filed them. The calls were made as follows, unless noted: active = hit-call score of the fitted dose curve at least 0.9, where 1 is the maximum; inactive = score below 0.9.

What was measured:
[1] = ACEA_ER_80hr: ACEA Biosciences xCELLigence Real-Time Cell Analysis on Estrogen Receptor Agonism for Proliferation (AID 2282667; active = hit-call score of the fitted dose curve at least 0.9, where 1 is the maximum); conditions: T47D proliferation, impedance (xCELLigence), 80 h
In short: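 T47D human breast cells were seeded on electrode plates, monitored overnight, then exposed continuously to compounds in eight-point 1:4 dilutions from 100 uM (max 0.5% DMSO). Impedance-based growth was read at 80 h, fitted upward relative to DMSO.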

[2] = ATG_CMV_CIS: Attagene CIS-FACTORIAL HepG2 Assay for human CMV (Internal Marker) (AID 2282928); conditions: HepG2 CMV promoter reporter, transcription factor profiling; actives raise or lower the signal;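 also: endpoint acts as a background internal control marker rather than a target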
In short: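 Cell system: HepG2, transiently transfected multiple reporter units under cis promoters. Exposure: 24 h. Detection: RT-PCR, FAM labeling, HpaI digestion, capillary electrophoresis. Analysis: bidirectional, DMSO baseline.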

[3] = ATG_DR4_LXR_CIS: Attagene CIS-FACTORIAL HepG2 Assay for human Liver X Receptor (LXR), DR4 submotif (AID 2282929); conditions: HepG2 Attagene DR4 cis-reporter, mRNA transcription; actives raise or lower the signal
In short: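 Readout: reporter transcript fluorescence after RT-PCR and capillary electrophoresis, fitted bidirectionally against DMSO controls. Human HepG2 liver cells carried transiently transfected multiplexed reporter constructs; endogenous transcription factor activity measured 24 h post-dosing.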

[4] = target: Aryl hydrocarbon receptor (Homo sapiens) (UniProt P35869); experiment: ATG_Ahr_CIS: Attagene CIS-FACTORIAL HepG2 Assay for human Aryl Hydrocarbon Receptor (Ahr) (AID 2282930); conditions: HepG2 AhR cis-factorial reporter transcription; actives raise or lower the signal
Aryl hydrocarbon receptor (Homo sapiens), sequence (P35869 whole entry, looked up): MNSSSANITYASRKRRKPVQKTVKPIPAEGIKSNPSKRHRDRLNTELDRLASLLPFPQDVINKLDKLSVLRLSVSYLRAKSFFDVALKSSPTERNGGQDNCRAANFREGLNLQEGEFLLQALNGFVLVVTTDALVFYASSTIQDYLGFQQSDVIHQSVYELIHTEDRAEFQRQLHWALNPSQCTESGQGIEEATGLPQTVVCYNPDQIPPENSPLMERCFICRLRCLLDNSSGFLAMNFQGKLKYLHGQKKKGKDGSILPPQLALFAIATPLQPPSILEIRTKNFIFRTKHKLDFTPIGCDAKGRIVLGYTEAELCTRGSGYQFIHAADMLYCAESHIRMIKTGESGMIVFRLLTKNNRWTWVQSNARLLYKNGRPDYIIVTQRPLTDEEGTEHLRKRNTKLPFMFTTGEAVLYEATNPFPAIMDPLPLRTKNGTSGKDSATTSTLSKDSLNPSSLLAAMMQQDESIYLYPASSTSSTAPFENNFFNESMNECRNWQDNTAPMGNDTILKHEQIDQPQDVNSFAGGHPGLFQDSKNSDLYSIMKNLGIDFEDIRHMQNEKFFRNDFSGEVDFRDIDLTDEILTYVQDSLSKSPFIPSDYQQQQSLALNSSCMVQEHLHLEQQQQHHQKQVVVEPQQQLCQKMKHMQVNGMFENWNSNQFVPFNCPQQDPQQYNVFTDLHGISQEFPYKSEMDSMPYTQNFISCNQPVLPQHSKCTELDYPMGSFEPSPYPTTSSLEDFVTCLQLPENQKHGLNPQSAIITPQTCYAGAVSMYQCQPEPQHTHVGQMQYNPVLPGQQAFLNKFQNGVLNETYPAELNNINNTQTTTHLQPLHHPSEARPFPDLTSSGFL
In short: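 Transient MRTU transfection of HepG2 → 24 h compound exposure → total RNA, oligo(dT) RT → PCR, 6-FAM extension, HpaI cut → CE fluorescence. DMSO = baseline; bidirectional curve fit.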

[5] = ATG_AP_2_CIS: Attagene CIS-FACTORIAL HepG2 Assay for human Activator Protein 2 (AP-2) (AID 2282932); conditions: HepG2 AP-2 cis-reporter, Attagene transcription factor profiling; actives raise or lower the signal
In short: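 Step one: transient transfection of HepG2 with reporter transcription units. Step two: 24 h chemical exposure. Step three: RNA extraction, RT-PCR, labelled fragment analysis by capillary electrophoresis; DMSO serves as baseline.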

[6] = ATG_BRE_CIS: Attagene CIS-FACTORIAL HepG2 Assay for human Bone Morphogenetic Protein (BMP) Response Element (BRE) (AID 2282933); conditions: HepG2 BMP response element reporter, Attagene transcription factor profiling; actives raise or lower the signal
In short: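 Endogenous transcription factor activity read in transiently transfected HepG2 cells after 24 h chemical exposure. Bidirectional curve fitting against DMSO; readout is reporter transcript level by RT-PCR with capillary electrophoresis of labelled products.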

[7] = target: Retinoic acid receptor alpha (Homo sapiens) (UniProt P10276); experiment: ATG_DR5_RAR_CIS: Attagene CIS-FACTORIAL HepG2 Assay for human Retinoic Acid Receptor Alpha (RARE), DR5 submotif (AID 2282934); conditions: HepG2 Attagene cis-factorial RARE DR5 reporter, mRNA; actives raise or lower the signal
Retinoic acid receptor alpha (Homo sapiens), sequence (P10276 whole entry, looked up): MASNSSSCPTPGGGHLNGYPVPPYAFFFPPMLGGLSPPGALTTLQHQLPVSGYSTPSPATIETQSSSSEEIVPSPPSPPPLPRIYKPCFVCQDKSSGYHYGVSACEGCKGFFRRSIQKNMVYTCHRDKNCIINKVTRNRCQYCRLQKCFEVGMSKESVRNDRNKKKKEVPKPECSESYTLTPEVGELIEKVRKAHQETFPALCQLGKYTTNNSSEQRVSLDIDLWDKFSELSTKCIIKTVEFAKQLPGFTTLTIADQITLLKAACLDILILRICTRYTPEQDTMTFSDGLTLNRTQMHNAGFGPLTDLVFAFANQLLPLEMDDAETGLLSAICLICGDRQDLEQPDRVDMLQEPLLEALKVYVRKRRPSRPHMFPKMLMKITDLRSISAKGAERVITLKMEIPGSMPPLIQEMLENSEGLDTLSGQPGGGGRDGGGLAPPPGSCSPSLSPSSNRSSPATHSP
In short: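 Transient MRTU transfection of HepG2; 24 h compound treatment; TriZol RNA, oligo(dT) RT, PCR, FAM labelling, capillary electrophoresis. Bidirectional fit vs DMSO. Endogenous TF activity at DR5 RARE.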

[8] = ATG_AP_1_CIS: Attagene CIS-FACTORIAL HepG2 Assay for human Activator Protein 1 (AP-1) (AID 2282931); conditions: HepG2 Attagene cis-factorial AP-1 reporter mRNA; actives raise or lower the signal
In short: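 Reporter transcripts were measured 24 h after dosing by RT-PCR and capillary electrophoresis of fluorescent fragments. Cells: HepG2 carrying transfected cis-regulated reporter constructs reading endogenous factor activity. Gain or loss fitted against DMSO.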

Measured: outcome

CC/C=C\CCOC(C)=O
not listed: [8]
inactive: all other assays above

FC(F)(F)C(F)(F)C(F)(F)C(F)(F)C(F)(F)C(F)(F)CCS
not listed: [8]
inactive: all other assays above

FC(F)(F)C(F)(F)C(F)(F)C(F)(F)C(F)(F)C(F)(F)C(F)(F)I
not listed: [4]
inactive: all other assays above
